Among all 2,400 compounds or so, about 580 (24%) were called active. These entries were drawn from the full list. Values without a mark were called inactive.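 Rule for the calls: active = activity change at or above the mean plus 3 SD of buffer wells without dofetilide, per plate; inactive = the rest.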

For the assay, the target named is Potassium voltage-gated channel subfamily KQT member 2 (Rattus norvegicus) (UniProt O88943). The assay is described as follows: rat KCNQ2 channel activation by compounds alone, confirmation, counter-screen for hERG block protector project, cell-based, CHO, FluxOR thallium flux (AID 1942).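 Note: normalized value minus buffer-control mean plus three SD of buffer wells.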 The following applies: CHO-KCNQ2 cells, FluxOR thallium flux fluorescence; at 10 µM; active compounds read high.
Sequence of Potassium voltage-gated channel subfamily KQT member 2 (Rattus norvegicus) (O88943 whole entry, looked up): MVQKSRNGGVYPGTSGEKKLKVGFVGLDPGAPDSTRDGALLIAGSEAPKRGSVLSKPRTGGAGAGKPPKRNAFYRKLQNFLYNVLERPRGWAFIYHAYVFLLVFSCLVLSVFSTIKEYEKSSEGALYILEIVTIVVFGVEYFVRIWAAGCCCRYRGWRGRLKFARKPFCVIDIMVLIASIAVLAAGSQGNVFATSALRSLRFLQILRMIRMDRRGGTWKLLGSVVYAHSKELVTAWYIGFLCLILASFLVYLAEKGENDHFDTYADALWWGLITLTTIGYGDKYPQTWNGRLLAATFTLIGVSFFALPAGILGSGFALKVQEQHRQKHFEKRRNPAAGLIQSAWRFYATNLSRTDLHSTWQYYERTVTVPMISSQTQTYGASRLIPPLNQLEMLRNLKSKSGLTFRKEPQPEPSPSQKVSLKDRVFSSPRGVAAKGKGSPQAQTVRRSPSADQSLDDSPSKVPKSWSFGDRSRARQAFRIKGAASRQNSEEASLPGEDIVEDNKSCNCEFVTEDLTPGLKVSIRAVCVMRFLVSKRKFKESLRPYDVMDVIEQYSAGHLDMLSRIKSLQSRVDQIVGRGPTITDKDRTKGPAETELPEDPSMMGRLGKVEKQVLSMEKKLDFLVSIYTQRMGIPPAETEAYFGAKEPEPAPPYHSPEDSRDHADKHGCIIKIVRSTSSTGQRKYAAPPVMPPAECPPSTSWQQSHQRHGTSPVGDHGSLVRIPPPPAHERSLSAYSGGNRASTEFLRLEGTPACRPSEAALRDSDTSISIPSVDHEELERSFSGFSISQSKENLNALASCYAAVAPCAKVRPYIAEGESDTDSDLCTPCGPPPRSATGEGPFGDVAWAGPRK
For `O=C(NC(=S)NCCC1=CCCCC1)c1ccco1`, the activity change, less the hit threshold was 42.7% (active).
The result for `O=C(CCc1ccccc1Cl)Nc1ccc(S(=O)(=O)N2CCOCC2)cc1` reads -19.3%.
The result for `CCOc1cc(C(=O)NC)cc(OCC)c1OCC` reads -15.9%; that for `C/C(Cl)=C\Cn1c(O)c(N=NC(N)=S)c2cc(Br)ccc21`, 16.1% (active).
`CCNC(=S)Nc1scc(-c2ccccc2)c1C(=O)OCC`: the activity change, less the hit threshold is 10.6% (active).
In the case of `CCSc1nnc(NC(=O)CC(C)C)s1`, the activity change, less the hit threshold is -11.1%.
The result for `C/C(O)=C/c1nc2ccccc2[nH]c1=O` reads -16.5%; that for `CCc1cccc(C)c1NC(=O)C1=C(C(=O)O)CCCC1`, -15.9%; that for `Cc1sc2ncnc(SCC(=O)NC(=O)c3cccn3C)c2c1C`, -2.4%.
In the case of `Cc1nn(C)c(C(=O)NC(=S)Nc2ccc([N+](=O)[O-])cc2)c1Cl`, the activity change, less the hit threshold was 7.5% (active).
The figure for `CCOc1ccc(Nc2ccc([N+](=O)[O-])c3nonc23)cc1` is -4.2%; for `Cc1ccc(N2C(=O)c3ccccc3C2(O)c2ncc[nH]2)cc1` (stereo not given) it is -19.5%; for `COc1ccc(-c2csc(NC(=S)NC(=O)c3ccco3)n2)cc1Br` it is -3.7%.
The result for `Cc1cc(S(=O)(=O)NCC(C)C)ccc1OCC(=O)NCc1ccccn1` reads -21.1%; that for `CN(C)S(=O)(=O)c1cccc(C(=O)Nc2cccnc2)c1`, -13.5%.
Turning to `CC1Cc2ccccc2N1C(=S)NC(=O)c1cccc(Br)c1` (stereo not given), the activity change, less the hit threshold is 121% (active).
The figure for `Cc1ccc(NC(=O)C(=O)NNC(=O)c2ccccc2C)cc1Cl` is 90.3% (active); for `C/C(=N/NC(=O)c1cc2ccccc2cc1O)c1ccco1` it is 72.8% (active).
Turning to `COCCOC(=O)C1=C(C)Nc2ncnn2C1c1ccc(F)cc1` (stereo not given), the activity change, less the hit threshold is -22%.
Turning to `CC(C)Cn1c(=S)[nH]c2cc(Cl)ccc21`, the activity change, less the hit threshold was 6.5% (active).
The figure for `Brc1ccc(Nc2nc(-c3cccnc3)cs2)cc1` is -11.1%; for `CCCCn1c(N)c(C(=S)NC(=O)CC(C)(C)C)c(=O)n(C)c1=O` it is 9.2% (active); for `COCCNC(=O)C(=O)N/N=C/c1ccc(C(=O)OC)cc1` it is -24.8%.
The result for `CCOC(=O)c1sc(=S)n2c1[nH]c(=O)c1ccc(C(=O)OC)cc12` reads 79.4% (active).
Turning to `Cc1cc(Cl)c(S(=O)(=O)N2CCSCC2)cc1OCC(=O)NC1CCCCC1`, the activity change, less the hit threshold is 57.4% (active).
The result for `S=C(NCCc1ccccc1)N/N=C/c1c(Cl)cccc1Cl` reads -18.4%; that for `CCOC(=O)C1=C(c2ccccc2)NC(=O)NC1c1ccc(OC)c(OC)c1` (stereo not given), -25.1%; that for `CCCOc1ccc(C(=O)NNC(=S)NC(=O)c2ccco2)cc1`, -27.6%.
The figure for `CC12CCC3(CO)COC(c4ccccc4O1)C2C3` (stereo not given) is -21.5%; for `S=c1[nH]c2cc(-c3ccccc3)ccc2o1` it is 86.2% (active).

Values taken from PubChem BioAssay AID1942 (Johns Hopkins Ion Channel Center, 2009).
